Compound activity: PubChem BioAssay, several laboratories
Rows were chosen to be rich in hits. Some 2.1% of all compounds tested hit in one or more screens of this group.
Avidin bead fluor: green autofluorescence of compounds with avidin beads – biophysical, 488/530 nm, flow cytometry, artefact control, profiling panel. compound fluorescence 488/530 nm; stronger effect = higher value. fluorescence (KMESF) at 10 µM. hit rate 0.38% among 220,000. AID 1775, 2009; in the data active = fluorescence above about 47
HMGR II inh: inhibitors of E. faecalis class II HMGR, primary screen, biochemical, Enterococcus faecalis | HMG-CoA reductase (Enterococcus faecalis, mvaE) | purified E. faecalis HMGR, NADPH absorbance 340 nm kinetic | inhibition, % at 10 µM | hit rate 0.41% among 190,000;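 active = inhibition above a set limit, the median over all tested compounds plus 3 SD, cut at about 9.5% in these data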;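 note: enzyme runs in reverse so mevalonate oxidation gives rising NADPH absorbance; 0% = complete reaction with DMSO and 100% = background rate lacking mevalonate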
GSH fluor: compound fluorescence on glutathione beads, profiling panel, artefact control, biophysical, 488/530 nm, flow cytometry; GSH beads flow cytometry, compound fluorescence 488/530 nm; stronger effect = higher value; fluorescence (KMESF) at 10 µM; hit rate 0.25% among 190,000; AID 1776, 2009; in the data active = fluorescence above about 89;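 note: glutathione beads carrying GST-tagged Bcl family fusion proteins plus one bare bead set; values are compound well signal with DMSO vehicle wells as background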
EP2 mod: EP2 receptor modulators, cAMP readout, primary screen, cell-based, HTRF cAMP, PGE2 stimulation; EP2-expressing cells, cAMP HTRF FRET, PGE2 co-stimulation; induction, % at 25 µM; hit rate 0.83% among 260,000;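 active = compounds whose cAMP rise, as percent of the full-agonist control response, exceeds 60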;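 note: rat C6 glioma line stably carrying human EP2 under a CMV promoter; the protocol text gives 20 µM as final concentration; 100% = response of wells given 1 µM PGE2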
Target sequence (P43116 whole entry, looked up): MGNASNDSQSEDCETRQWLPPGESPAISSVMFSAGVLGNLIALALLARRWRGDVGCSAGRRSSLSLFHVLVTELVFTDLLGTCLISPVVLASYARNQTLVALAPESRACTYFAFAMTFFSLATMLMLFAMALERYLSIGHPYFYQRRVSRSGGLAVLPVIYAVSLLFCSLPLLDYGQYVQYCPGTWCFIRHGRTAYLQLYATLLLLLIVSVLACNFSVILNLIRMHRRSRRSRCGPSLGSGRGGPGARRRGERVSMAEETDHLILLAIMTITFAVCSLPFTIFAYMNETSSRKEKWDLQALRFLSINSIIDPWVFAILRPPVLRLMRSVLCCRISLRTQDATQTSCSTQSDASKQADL
PGE2 EP2 inh: human EP2 receptor antagonists, primary screen, TR-FRET cAMP, C6 glioma cells. inhibition, % at 25 µM. AID 1422, 2008. C6 glioma cells expressing human EP2; cells stimulated with saturating PGE2. Prostaglandin E2 receptor EP2 subtype (Homo sapiens), P43116. hit rate 0.52% among 260,000;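 active = percent inhibition above 40 after rounding to a whole number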;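 note: rat C6 glioma host cells with rolipram phosphodiesterase inhibitor present; the protocol text gives 20 µM as final concentration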
* hit, by the source's call.

Results for CC(C)[C@H]1CN(Cc2ccccc2F)CCN1C(=O)CCn1cccn1 ?
EP2 mod: -10.7

What do the screens show for `CCc1ccccc1NC(=O)CSc1nc(C)nc2sc(C)c(CC)c12`?
EP2 mod: 20.5; PGE2 EP2 inh: 17.4

Results for CC(C)CCOc1cccc(OCC(=O)O)c1 ?
Avidin bead fluor: 84*; HMGR II inh: -1.5; GSH fluor: 63; EP2 mod: 15.9; PGE2 EP2 inh: 7.3

Results for C=CCn1c(SCC(=O)Nc2ccc(CC)cc2)nnc1-c1ccncc1 ?
EP2 mod: -30.0; PGE2 EP2 inh: 5.9

How did COC(=O)c1cc2occc2n1Cc1nc(-c2ccccc2Cl)oc1C do in these assays?
Avidin bead fluor: 7; HMGR II inh: -3.1; GSH fluor: 16; EP2 mod: 48.7; PGE2 EP2 inh: 10.6

How did Cc1cccc(C(=O)Nc2nnc(SCC(=O)Nc3ccc4c(c3)oc3ccccc34)s2)c1 do in these assays?
Avidin bead fluor: 12; HMGR II inh: -1.9; GSH fluor: 8; EP2 mod: 18.2; PGE2 EP2 inh: 9.3

What do the screens show for `Cc1cc([N+](=O)[O-])nn1CC(=O)NNC(=S)Nc1ccc(F)cc1`?
Avidin bead fluor: 29; HMGR II inh: 3.5; GSH fluor: 13; EP2 mod: 20.7

What do the screens show for `CCN(CC)C(=O)C(=O)c1cccn1-c1c(Cl)cccc1C#N`?
Avidin bead fluor: 109*; HMGR II inh: 0.3; GSH fluor: 12; EP2 mod: 3.9; PGE2 EP2 inh: 6.2

How did C(=N\Nc1nc2ccccc2[nH]1)/c1ccccc1 do in these assays?
Avidin bead fluor: 12; HMGR II inh: -3.8; GSH fluor: 14; EP2 mod: -19.0; PGE2 EP2 inh: 9.8

Results for COc1ccc2[nH]c3c(C)c4ccncc4c(C)c3c2c1 ?
Avidin bead fluor: 4; EP2 mod: -45.8; PGE2 EP2 inh: 87.4*

Results for COc1ncc(CN(Cc2ccccc2F)C2CC(C)(C)NC(C)(C)C2)cn1 ?
EP2 mod: -39.4; PGE2 EP2 inh: 5.5

How did Cc1cc2cc(C(c3nnnn3CC3CCCO3)N3CCCc4ccccc43)c(=O)[nH]c2cc1C (stereo unspecified) do in these assays?
Avidin bead fluor: 13; HMGR II inh: 2.6; GSH fluor: 14; EP2 mod: 22.8; PGE2 EP2 inh: -0.2

Results for COc1ccc(CCN2C(=O)c3ccccc3C2(O)c2ncc[nH]2)cc1OC (stereo unspecified) ?
Avidin bead fluor: 4; HMGR II inh: -0.3; GSH fluor: 146*; EP2 mod: 10.2; PGE2 EP2 inh: 24.6

Results for CSc1cnn(-c2ccccc2)c(=O)c1SC ?
Avidin bead fluor: 12; HMGR II inh: 1.2; GSH fluor: 37; EP2 mod: 2.6; PGE2 EP2 inh: 42.4*

How did C[N+](C)(C)CCCSc1nc2ccccc2[nH]1 do in these assays?
EP2 mod: 20.7; PGE2 EP2 inh: 41.9*

How did CCNC(=S)N(Cc1cccs1)Cc1cc2cc(OCC)ccc2[nH]c1=O do in these assays?
Avidin bead fluor: 41; HMGR II inh: -0.1; GSH fluor: 239*; EP2 mod: -45.7; PGE2 EP2 inh: 10.5

How did CC(C)c1ccc(NC(=O)COc2ccccn2)cc1 do in these assays?
Avidin bead fluor: 11; HMGR II inh: -2.6; GSH fluor: 13; EP2 mod: -16.5; PGE2 EP2 inh: 95.0*

What do the screens show for `CCN1CCN(C(=O)CN(c2cccc(Cl)c2Cl)S(C)(=O)=O)CC1`?
EP2 mod: -11.7; PGE2 EP2 inh: 11.8

Results for CNc1oc(-c2ccccc2)nc1C#N ?
Avidin bead fluor: 11; HMGR II inh: -0.2; GSH fluor: 13; EP2 mod: 6.3; PGE2 EP2 inh: 12.3

What do the screens show for `C=CCn1c(=NC(=O)c2ccco2)sc2cc(C(=O)OCC)ccc21`?
Avidin bead fluor: 13; HMGR II inh: -8.3; GSH fluor: 10; EP2 mod: 33.4; PGE2 EP2 inh: 40.6*
